Screening data: PubChem, National Center for Advancing Translational Sciences (NCATS)
Pf growth 96h = Primary qHTS for delayed death inhibitors of the malarial parasite plastid, 96 hour incubation. P. falciparum luciferase reporter growth, 96 h. AID 504834, 2011. Potency, µM (top dose mostly 28.7 µM), without a hit: at the top dose activity change, negative = inhibition, usual class: inhibitors. 6.9% of 320,000 active; also: potency is read from the fitted curve at half-maximal effect; % is scaled to controls: 0 for no effect and ±100 for the full control effect
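Two parasite generations (96 h, 37 C, 5% CO2) of compound exposure in infected erythrocytes (0.05% parasitemia, 2% hematocrit). Luciferase-reporter P. falciparum; decreased luminescence indicates inhibited growth, aimed at apicoplast-acting delayed death.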
HCMV antiviral = qHTS Assay for inhibitors of the human cytomegalovirus (HCMV) | 4.5% of 410,000 active | HFF cells, HCMV-luciferase reporter, 72 h; hits give low values | AID 1259415, 2018 | activity change, negative = inhibition, % at 57.5 µM; in the data active = activity change below about -60%; inconclusive = no clear call, values can overlap the other calls; inactive = above about -39%; also: % is scaled to controls: 0 for no effect and ±100 for the full control effect
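Steps: HFFs plated, 16 h 37C; compounds added; HCMV-luciferase added to MOI 1 PFU/cell; 72 h 37C; OneGlo reagent, 5 min room temperature; luminescence read, normalized to controls.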
Shiga toxin inh = A qHTS for Small Molecule Inhibitors of Shiga Toxin. Vero cells, Shiga toxin protein synthesis inhibition reporter. inhibition, % at 38.7 µM. 9.2% of 290,000 active. AID 2315, 2010; in the data active = inhibition mostly above about 28%, no sharp cut-off; inactive = mostly below about 43%; also: 0% is about no effect
HCV inhibitor = qHTS Assay for Inhibitors of Hepatitis C Virus (HCV) | Huh7.5.1 HCVcc-Cre infection, luciferase reporter, 44 h | Potency, µM (series often up to 41.8 µM), without a hit: at the top dose activity change, negative = inhibition, actives largely listed as inhibitors | 3.4% of 340,000 active | AID 651820, 2012; also: potency is read from the fitted curve at half-maximal effect; % is scaled to controls: 0 for no effect and ±100 for the full control effect
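Infectious HCVcc-Cre (~0.5 moi) was added to cells just after compound, with cells seeded 4 h earlier at 1,000 per well. Luciferase activity after 44 h culture reported infection; substrate was incubated 15 min at room temperature before reading.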
Cycloheximide cs = Cycloheximide Counterscreen for Small Molecule Inhibitors of Shiga Toxin | cell reporter, cycloheximide protein synthesis inhibition counterscreen | max response, % | 12% of 300,000 active; in the data active = max response mostly above about 13%, no sharp cut-off; inactive = mostly below about 14%; also: read at 38.3 µM for the half of the compounds with a filed dose; 0% is about no effect
Pf growth 48h = Primary qHTS for delayed death inhibitors of the malarial parasite plastid, 48 hour incubation | P. falciparum luciferase growth in erythrocytes, 48 h | Potency, µM (highest dose often 28.7 µM), for the others: top-dose activity change, negative = inhibition, actives largely listed as inhibitors | 5.9% of 310,000 active; also: potency is read from the fitted curve at half-maximal effect; % is scaled to controls: 0 for no effect and ±100 for the full control effect
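Erythrocytes infected with P. falciparum carrying an integrated firefly luciferase reporter (2% hematocrit, 0.1% parasitemia final) were exposed to compounds in RPMI 1640 with 0.5% Albumax at 37 C, 5% CO2. Growth inhibition was scored as reduced luminescence.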
An asterisk follows results filed as active; ! = a repeat was not active; [ ] = another dose, or the depositor's remark. In the library only some 21% were active in any assay of this set; here they are far more common. Unless noted, calls follow the shape of the dose curve; as a rule, active = well fitted inhibition curve with a large enough effect; inconclusive = small, poorly fitted or top-dose-only effect, or another doubt; inactive = no such curve, though single readings can be large or run the other way.

Cc1cc(Br)ccc1S(=O)(=O)NCc1ccccc1 was read as Pf growth 96h inconclusive, HCMV antiviral -17, Shiga toxin inh -6, HCV inhibitor -4%, Cycloheximide cs -2 and Pf growth 48h inconclusive.
COC(=O)c1cc2sccc2n1CC(=O)N1CCCc2ccccc21 was read as Pf growth 96h inconclusive, HCMV antiviral -31, Shiga toxin inh 25, HCV inhibitor -23%, Cycloheximide cs -1 and Pf growth 48h inconclusive.
For COc1ccc(CCNC(=O)c2oc(=O)c3ccccc3c2-c2ccccc2)cc1OC the results were HCMV antiviral 33.
`Cc1csc2nc(COC(=O)c3ccc(NC(=O)c4ccccc4Br)cc3)cc(=O)n12` gave HCMV antiviral -72*.
`COc1ccc([N+](=O)[O-])cc1N(CC(O)CN(C)C)S(=O)(=O)c1ccccc1` (configuration not stated) gave Pf growth 96h -8%, HCMV antiviral -27, Shiga toxin inh -15, HCV inhibitor 4%, Cycloheximide cs -2 and Pf growth 48h -2%.
COc1ccc2nc(NC(=O)c3ccc(F)cc3)sc2c1 was read as Pf growth 96h inconclusive, HCMV antiviral 29, HCV inhibitor -25%, Cycloheximide cs 27* and Pf growth 48h 79%.
For COc1ccc(C2C=C(c3ccccc3)Nc3nc(NC(=O)/C=C/c4ccc(F)cc4)nn32)cc1 (configuration not stated) the results were HCMV antiviral -11.
COc1ccccc1NC(=O)Nc1nc2ccc(S(N)(=O)=O)cc2s1 was read as Pf growth 96h 3%, HCMV antiviral 79, Shiga toxin inh 89*, HCV inhibitor inconclusive, Cycloheximide cs 67* and Pf growth 48h 34%.
`CC(C)(C)OC(=O)N1CCC(C(=O)Nc2cccc(C(=O)N3CCCC3)c2)CC1` gave HCMV antiviral -8 and HCV inhibitor -10%[8.37 µM].
Cc1ccc(S(=O)(=O)N2CCC(C(=O)OCC(=O)N(C)Cc3ccccc3)CC2)cc1C was read as Pf growth 96h 18%, HCMV antiviral -15, HCV inhibitor 19% and Pf growth 48h 10%.
Screening Cc1cc(Nc2cccc(Br)c2)c2ccccc2n1 returned HCMV antiviral -71* and HCV inhibitor 7.1µM*.
For O=C(COC(=O)c1ccc(S(=O)(=O)NCc2ccco2)cc1)Nc1ccccc1OC(F)F the results were Pf growth 96h 12%, HCMV antiviral 60, Shiga toxin inh 74*, HCV inhibitor 11µM*!, Cycloheximide cs 67* and Pf growth 48h 18%.
`COC(=O)c1cc(C(=O)Nc2cc(C)ccn2)cc([N+](=O)[O-])c1` gave Pf growth 96h 4%, HCMV antiviral -1, Shiga toxin inh 35*, HCV inhibitor -17%, Cycloheximide cs 13 and Pf growth 48h -9%.
`COc1cccc(CN2CC(C(=O)NCCCn3ccnc3C)CCC2=O)c1` (configuration not stated) gave Pf growth 96h inconclusive, HCMV antiviral 9, Shiga toxin inh -19, HCV inhibitor 11%, Cycloheximide cs -3 and Pf growth 48h 19%.
Screening Cc1ccc(CNC(=O)CCSCc2ccc(C)cc2)cc1 returned Pf growth 96h inconclusive, HCMV antiviral -10, Shiga toxin inh -6, HCV inhibitor -16%, Cycloheximide cs -2 and Pf growth 48h 13%.
For CCOc1ccc2c(O)csc2c1 the results were Pf growth 96h -8%, HCMV antiviral -5, Shiga toxin inh 17, HCV inhibitor -12%, Cycloheximide cs 15 and Pf growth 48h 18%.
Screening COc1ccc(NC(=O)C2C3CCC4C(CCC32)C4(Cl)Cl)cc1 (configuration not stated) returned Pf growth 96h 5.2µM*, HCMV antiviral 24, Shiga toxin inh -2, HCV inhibitor 35%, Cycloheximide cs -6 and Pf growth 48h 4%.
For Cc1cccc(OCCOCCSc2ncccn2)c1 the results were Pf growth 96h -28%, HCMV antiviral 10, Shiga toxin inh 41, HCV inhibitor 21%, Cycloheximide cs 10* and Pf growth 48h 19%.
`O=C(/C=C/c1ccccc1[N+](=O)[O-])N1CCc2ccccc2C1` gave Pf growth 96h inconclusive, HCMV antiviral 13, Shiga toxin inh 22, HCV inhibitor -3%, Cycloheximide cs 21* and Pf growth 48h 42%.
`Cc1cc(=O)oc2c(N)c(O)ccc12` gave Pf growth 96h inconclusive, HCMV antiviral -4, Shiga toxin inh 38*, HCV inhibitor 0%, Cycloheximide cs 17 and Pf growth 48h -8%.
Screening COC(=O)c1c(-c2ccc(Cl)cc2)noc1N1CCN(c2ccccc2OC)CC1 returned HCMV antiviral -37.
Screening CC1CCN(C(=O)c2cnn(-c3ccc(Cl)cc3)c2C2CCN(C(=O)OC(C)(C)C)CC2)CC1 returned HCMV antiviral -1.
Screening CCOCCc1nn2c(=O)cc(COC(=O)c3ccccc3NC(=O)C3CCCCC3)nc2s1 returned HCMV antiviral -1.
Cc1ccc(-n2c(CCC(=O)O)ccc2-c2cccs2)cc1 was read as HCMV antiviral -6, Shiga toxin inh 97*, HCV inhibitor 3%, Cycloheximide cs 25* and Pf growth 48h 15%.
Screening Cc1cc(C(=O)OCC(=O)Nc2ccccc2C#N)c(C)o1 returned Pf growth 96h 0%, HCMV antiviral -8, HCV inhibitor 14% and Pf growth 48h 26%.
`O=C(COc1ccccc1)NC1=NCCS1` gave Pf growth 96h 275%, HCMV antiviral 23, Shiga toxin inh 95*, HCV inhibitor 7% and Cycloheximide cs 41*.
`CC(O)C(=O)O` (configuration not stated) gave Pf growth 96h -2% and Pf growth 48h -5%.
O=C(c1ccc2c3n(nc2c1)-c1ccc(Cl)cc1CO3)N1CCCCC1 was read as Pf growth 96h 292%, HCMV antiviral 110, Shiga toxin inh 70*, HCV inhibitor 0%, Cycloheximide cs 46* and Pf growth 48h 266%.
